About 79,000 compounds went through this panel and 15% of them were active in at least one assay; those are over-represented in the sample as a whole. Unmarked numbers belong to inactive results. The source made the active and inactive calls. Cut-off read from the data, not from the text of the source: active = growth inhibition above about 70%; inactive = the rest.
Assay: NCI Yeast Anticancer Drug Screen. Data for the mlh1 strain (AID 171);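 note: 0% = growth of vehicle-treated control cultures of the same strain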
Conditions: S. cerevisiae mlh1 strain growth inhibition, active compounds read high
Method: Growth inhibition of yeast strains with defined genetic alterations is measured as a screen for potential anti-cancer activity. Selected strains with alterations in DNA damage repair or cell cycle control were exposed to compounds and growth inhibition was measured relative to vehicle treated controls. The strain used in this assay is mlh1

Row | Structure (SMILES) | growth inhibition (at 1.2 µM) | growth inhibition (at 3.7 µM) | growth inhibition (at 11.0 µM) | growth inhibition (at 33.0 µM) | growth inhibition (at 100.0 µM)
1 | CC[n+]1ccc2c(C)c3[nH]c4ccc(O)cc4c3c(C)c2c1 | 0% | -16% | -18% | -4% | 10%
2 | O=C1CSc2cc([N+](=O)[O-])ccc2N1 | 18% | 5% | 6% | 0% | -22%
3 | C/C(=N\O)C1CC2C=C(C#N)C1N(Cc1ccccc1)C2 (stereo not given) | -3% | 0% | 0% | 0% | 0%
4 | CCCCCCCCCCCCCCCCCCNC | -26% | -10% | -8% | -40% | 70% (active)
5 | N#Cc1c(N)[nH]c2ccc(Sc3ccccc3)cc12 | -1% | 3% | 11% | 96% (active) | 97% (active)
6 | O=C(COC(=O)c1cc(O)c(O)c(O)c1)c1ccc(-c2ccccc2)cc1 | -3% | 0% | 4% | 57% | 95% (active)
7 | O=[N+]([O-])c1cc(CCl)ccc1CCl | 4% | 13% | 58% | 95% (active) | 98% (active)
8 | Clc1ccccc1C1OC1c1ccccc1Cl (stereo not given) | -69% | -69% | -35% | -50% | 24%
